From PubChem BioAssay (Tox21)
Inconclusive results are not listed. A call without a number means that no potency is given here. A number with no mark means an inactive call. The source made the active and inactive calls. Calls come from the whole dose curve.

Experiment: qHTS assay for small molecules that induce genotoxicity in human embryonic kidney cells expressing luciferase-tagged ATAD5 - cell viability (AID 651634); note: nearly all actives have a fitted effect of over 25% in size
Conditions: HEK293T ATAD5-luc cells viability, CellTiter-Fluor, 15.5 h; series mostly up to 83.3 µM
Description: National Center for Advancing Translational Sciences [NCATS]
NIH Chemical Genomics Center [NCGC]
U.S. Environmental Protection Agency [EPA]
National Institutes of Environmental Health Sciences [NIEHS]
National Toxicology Program [NTP]
U.S. Food and Drug Administration [FDA]
Enhanced Level of Genome Instability Gene 1 (ELG1; human ATAD5) protein levels increase in response to various types of DNA damage. Using a luciferase reporter-gene tagged with ElG1, a cell-based assay [developed by Kyungjae Myung, NHGRI, NIH] was used to measure the induction of ATAD5 in human embryonic kidney cells (HEK293T). So, increase in luciferase activity can be used to identify the compounds that cause genetic stress. In addition to genotoxicity, these cells were also used to test for cytotoxicity by measuring the protease activity within live cells.
Tox21 Assay Protocol Summary:
For cytotoxicity screening, 2,000 cells in 5 uL/well were dispensed into white, solid-bottom 1536-well plates using a Multidrop Combi (Thermo Scientific) dispenser. Following transfer of 23 nL compound or DMSO vehicle by a pin tool, the plates were incubated 15.5 hr at 37C and 5% CO2. 1 ul CellTiter-Fluor reagent (Promega, Madison, WI) was then added to each plate and following 30 min incubation at 37C, fluorescence intensity was quantified on a ViewLux CCD-based plate reader.
Potency is the fitted concentration of half-maximal effect.

SMILES	Potency	activity, negative = cytotoxicity
CCOC(=O)NCCOc1ccc(Oc2ccccc2)cc1	inactive	
Nc1ccc(S(=O)(=O)Nc2ccccc2)cc1	inactive	
O=C(NCCO[N+](=O)[O-])c1cccnc1	inactive	
O=C(c1ccc(F)cc1)C1CCN(CCn2c(=S)[nH]c3ccccc3c2=O)CC1	inactive	
CCn1cc(C(=O)O)c(=O)c2cnc(N3CCNCC3)nc21	inactive	
O=C(O)c1ccccc1Cl	inactive	
CCNc1cc(O)ccc1C	inactive	
NCC(=O)O	inactive	
C/C=C/C=C/CO	inactive	
O=C(O)c1ccc(S(=O)(=O)O)cc1C(=O)O	inactive	
C/C(=C(\CCOP(=O)(O)O)SC(=O)c1ccccc1)N(C=O)Cc1cnc(C)nc1N	inactive	
OC(C#CCN1CCCC1)(c1ccccc1)c1ccccc1	inactive	
CCCCCCCC/C=C\CCCCCCCC(=O)OCC	inactive	
OCCNCc1ccccc1	inactive	
CCCCC	inactive	
C=CC1CC2C=CC1C2 (stereo not given)	inactive	
CCN(CC)CCOC(=O)C(Cc1cccc2ccccc12)CC1CCCO1 (stereo not given)	inactive	
COC(=O)c1ccc(I)cc1S(=O)(=O)NC(=O)Nc1nc(C)nc(OC)n1	inactive	
S=C([S-])NCCNC(=S)[S-].[Mn+2]	inactive	
C=CCOc1ccccc1OCC(O)CNC(C)C (stereo not given)	inactive	

SMILES	Potency	activity, negative = cytotoxicity
C/C=C/C(=O)CC		-7.15% [at 17.9 µM]
COc1cccc(N(C)C(=S)Oc2ccc3c(c2)CCCC3)n1	inactive	
CCCCCCCC#N	inactive	
CCN(CC)CCNc1ccc(CNC=O)c2sc3ccc(OC)cc3c(=O)c12	4.86 µM (active)	
CCO[C@H](Cc1ccc(OCCc2ccc(OS(C)(=O)=O)cc2)cc1)C(=O)O	inactive	
C#C[C@]1(O)CC[C@H]2[C@@H]3CCc4cc(OC5CCCC5)ccc4[C@H]3CC[C@@]21C	inactive	
CCCCCCCCCCCCCCOS(=O)(=O)O	inactive	
C[Si](C)(CCCN)O[Si](C)(C)CCCN	inactive	
C#CCN(C)CCCOc1ccc(Cl)cc1Cl	inactive	
CCOC(=O)C(F)(F)F	inactive	
CN1CCN(C(c2ccccc2)c2ccccc2)CC1	inactive	
c1ccc(CNCCNCc2ccccc2)cc1	inactive	
CC1(c2ccccc2)OC(C(=O)O)=CC1=O (stereo not given)	inactive	
COc1ccnc(CS(=O)c2nc3ccc(OC(F)F)cc3[nH]2)c1OC (stereo not given)	inactive	
CCCCCCCN	inactive	
COc1cc2nc(N3CCN(C(=O)C4COc5ccccc5O4)CC3)nc(N)c2cc1OC (stereo not given)	inactive	
Clc1ccc(Cn2c(CN3CCCC3)nc3ccccc32)cc1	inactive	
Cc1cc(N)c2cc(NC(=O)Nc3ccc4nc(C)cc(N)c4c3)ccc2n1	inactive	
O=C1OC(CN2CCOCC2)CN1/N=C/c1ccc([N+](=O)[O-])o1 (stereo not given)	inactive	
CCCCCCCCCCCCN1CCCCCC1=O	61.1 µM (active)	
